In PubChem BioAssay (Tox21):
Results filed as inconclusive are left out. Unmarked numbers belong to inactive results. Calls of active or inactive are those of the source. Unless noted, calls come from the whole dose curve.

The compounds below were run against Estrogen receptor (Homo sapiens) (UniProt P03372) (assay: qHTS assay to identify small molecule agonists of the estrogen receptor alpha (ER-alpha) signaling pathway (AID 743075;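 note: HEK293 GripTite cells with ER-alpha and UAS-driven beta-lactamase reporter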)). Details: HEK293 ER-alpha-UAS-bla, beta-lactamase FRET ratio, 18 h; series mostly up to 70.1 µM; activation: at the top concentration.
% is set by controls: 0 for no effect and ±100 for the full control effect.

Estrogen receptor (Homo sapiens), sequence (P03372 whole entry, looked up): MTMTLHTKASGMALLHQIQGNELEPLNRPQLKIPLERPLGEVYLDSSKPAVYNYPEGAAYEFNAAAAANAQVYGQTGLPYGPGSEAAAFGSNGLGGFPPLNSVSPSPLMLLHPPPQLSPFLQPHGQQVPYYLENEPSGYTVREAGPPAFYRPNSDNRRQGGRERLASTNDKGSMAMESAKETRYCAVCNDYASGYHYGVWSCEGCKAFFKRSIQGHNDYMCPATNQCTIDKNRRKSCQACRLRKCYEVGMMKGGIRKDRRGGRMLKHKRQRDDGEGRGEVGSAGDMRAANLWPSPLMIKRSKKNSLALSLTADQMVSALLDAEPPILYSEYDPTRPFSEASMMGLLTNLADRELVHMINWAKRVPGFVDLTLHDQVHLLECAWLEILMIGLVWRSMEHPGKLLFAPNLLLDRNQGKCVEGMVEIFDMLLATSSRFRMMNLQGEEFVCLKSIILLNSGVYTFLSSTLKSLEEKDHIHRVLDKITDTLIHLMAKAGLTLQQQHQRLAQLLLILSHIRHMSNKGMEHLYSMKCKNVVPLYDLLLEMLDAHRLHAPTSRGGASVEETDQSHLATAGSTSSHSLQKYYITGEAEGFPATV

Compound	activation [%]
CCCC(=O)O[C@]1(C(=O)COC(=O)CC)CC[C@H]2[C@@H]3CCC4=CC(=O)CC[C@]4(C)[C@H]3[C@@H](O)C[C@@]21C	10.2
Cc1ccc(Nc2nccc(N(C)c3ccc4c(C)n(C)nc4c3)n2)cc1S(N)(=O)=O	5.43
CC(C)c1nnc2ccc(-c3ocnc3-c3cc(F)ccc3F)cn12	-4.53
Nc1nc(Cl)nc2c1ncn2[C@@H]1O[C@H](CO)[C@@H](O)[C@@H]1F	-1.95
Cc1oc(C)c(C(=O)Nc2ccccc2)c1C	-1.71

What follows are compounds tested against Estrogen receptor (Homo sapiens) (UniProt P03372) (assay: qHTS assay to identify small molecule agonists of the estrogen receptor alpha (ER-alpha) signaling pathway using the BG1 cell line (AID 743079; active = well fitted activation curve with a large enough effect in the repeat runs; note: nearly all actives have a fitted effect of over 20% in size; note: potency is the fitted concentration of half-maximal effect)). Details: BG1Luc4E2 cells, ERE-luciferase agonist, 22 h; activation: at 70.3 µM (top of the series).

Compound	activation [%]	Potency
CCCCC(=O)O[C@]1(C(=O)CO)CC[C@H]2[C@@H]3CCC4=CC(=O)CC[C@]4(C)[C@H]3[C@@H](O)C[C@@]21C	-5.33	
Nc1nc(Cl)nc2c1ncn2[C@@H]1O[C@H](CO)[C@@H](O)[C@@H]1F	-19.8	
COCc1c(C(C)C)nc(C(C)C)c(/C=C/[C@@H](O)C[C@@H](O)CC(=O)O)c1-c1ccc(F)cc1		11.9 µM (active)
